Among the data in PubChem BioAssay (NCI) are growth values, retold here.

Values joined by “and” are separate entries in the source; they are usually repeats but may differ in a detail not shown here. Equal entries are not always repeated. The panel holds about 83,000 compounds, 20% with a hit somewhere; the sample as a whole holds those more often.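 Interpretation: 100, growth as untreated; towards 0, rising growth inhibition; 0, no net growth; 0 to -100, cell death. Compounds scoring below 10 were considered active.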 The source holds several records for some structures; these can differ, active in one and inactive in another. Active and inactive are the calls of the source.

For this experiment, the system named is SN12C renal. The experiment is described as follows: NCI-60 one-dose screen, 48 h (100 = growth as untreated, 0 = no growth, -100 = all killed). The following applies: 10 µM unless noted. How it is done:
Growth inhibition of the SN12C human tumor cell line is measured as a screen for anti-cancer activity. Cells are grown in 96 well plates and exposed to the test compound for 48 hours. Compounds are tested at a single concentration, which is 10^-5 M for most compounds. The reported endpoint is percent growth (GI% or GIPRCNT), where numbers from 0 - 100% represent growth inhibition, and numbers from -100% - 0 represent cell death. For example, a value of 40 represents 60% growth inhibition. A value of 0 means no net growth occurred over the course of the experiment. A value of -40 indicates 40% of cells at the beginning of the experiment died by the end of the experiment. A value of -100 means all cells are dead at the end of the experiment.
NCI-60 Human Tumor Cell Lines Screen was performed using the standard one-dose NCI protocol, which is described in more detail at https://dtp.cancer.gov/discovery_development/nci-60/default.htm.
Compounds with GIPRCNT values below 10 were considered active. Activity score was based on GIPRCNT using the following formula: […]
Score is 0 for GIPRCNT values of 100 or above, 50 for GIPRCNT values of 0, and 100 for GIPRCNT values of -100.
Take `N#C/C(=N\Nc1ccc(Cl)cc1)C(=O)C1CC1`: the growth was 41.4% (inactive).

Consider `CCCCCCC1N=C(N)N=C(N)N1c1cccc(Cl)c1` (stereo not given), for which the growth is 26.8% (inactive).

Turning to `C=C(C(N)=O)C(N)C(=O)O` (stereo not given), the growth was 108% (inactive).

As for `Oc1ccc2c(c1)CCc1ccccc1-2`, the growth is 107% (inactive).

As to `CCNc1nnnn1CC`, the growth was 93% (inactive).

In the case of `Cc1cc(C)c(C#N)c(Sc2nc(C)c([N+](=O)[O-])c(C)c2C#N)n1`, the growth is 47.4% (inactive).

Take `NCCCN(CCCN)CCCNCc1c2ccccc2c(CNCCCN(CCCN)CCCN)c2ccccc12`: the growth is 110% (inactive).

Turning to `CCC(=O)c1cc([N+](=O)[O-])c(Br)s1`, the growth is 103% (inactive).

On to `O=[N+]([O-])c1ccc(C2N(Cc3ccc(Cl)cc3)CCN2Cc2ccc(Cl)cc2)cc1`, for which the growth is 90.7% (inactive).

On to `CC1(O)CCCCCC1`, for which the growth was 99.9% (inactive).

As for `CCCN(CCC)C(=O)c1ccc(C)cc1`, the growth was 97.9% (inactive).

Turning to `Clc1ccc(Cc2nc3ccccc3s2)cc1`, the growth was 86.1% (inactive).

On to `Cc1cc(C(N)=O)cc(C)c1C(=O)OCCCl`, for which the growth was 98.3% (inactive).

In the case of `COc1cc(NCc2ccc3nc(N)nc(N)c3c2C)cc(OC)c1OC` (tested in a mixture with another compound), the growth is 44.7% (inactive).

On to `OC(c1cc(-c2ccc(C(F)(F)F)cc2)nc(C(F)(F)F)c1)C1CCCCN1` (stereo not given), for which the growth is -50.3% (active) and -86.4% (active) and 28.5% (inactive).

`CCCCCCCCCCCCSC(=N)N`: the growth is 51.3% (inactive).

For the compound `CCOC(=O)c1c(C)[nH]c2ccc(O)cc12`, the growth was 98.9% (inactive).

With `CCC1C[N+]2=C(c3cc(OC)c(OC)cc3CC2)c2c1cc1n2CCc2cc(OC)c(OC)cc2-1` (stereo not given), the growth was 32.7% (inactive).

Consider `[Cl-].[Rh+3].c1ccc(-c2ccnc3c2ccc2c(-c4ccccc4)ccnc23)cc1.c1ccc(-c2ccnc3c2ccc2c(-c4ccccc4)ccnc23)cc1.c1ccc(-c2ccnc3c2ccc2c(-c4ccccc4)ccnc23)cc1`, for which the growth is 85.8% (inactive).

As for `Cc1cc2cccnc2c2ncccc12`, the growth was 22.4% (inactive).

`CC/C(=C(/CC)c1ccc(O)cc1)c1ccc(O)cc1`: the growth is 76% (inactive).

With `CCC[CH2][Sn]1([CH2]CCC)[O]C2C(CO)OC(n3ccc(N)nc3=O)C2[O]1` (stereo not given), the growth is -52.6% (active).

As for `CCc1oc2ccccc2c1C(=O)c1cc(Br)c(O)c(Br)c1`, the growth was 78.4% (inactive).

As to `COc1ccc2c(c1OC)OCC(CN(C)C)C2=O` (stereo not given), the growth is 98.5% (inactive).

For `CC(O)C(O)C(O)C(O)C(O)C(=O)NNc1ccccc1` (stereo not given), the growth is 90.5% (inactive).

In the case of `Oc1c(Cl)cc(Cl)cc1C=NCC1CCC(CN=Cc2cc(Cl)cc(Cl)c2O)CC1` (stereo not given), the growth was 86.3% (inactive).

For the compound `Oc1c(C(Nc2ccccc2)c2ccccc2)ccc2cccnc12` (stereo not given), the growth was 54.6% (inactive).

Regarding `C[C@@]1(CO)[C@H](O)CC[C@@]2(C)[C@H]1CC[C@H]1C[C@@H]3C[C@@]12CC[C@@]3(O)COC(=O)CN`, the growth is 61.6% (inactive).

On to `C/C(=N\NC(=S)N1CC2CCC(CC2)C1)c1ccccn1`, for which the growth is 4.27% (active).

As for `Cc1cc(=O)oc2cc(O)cc(O)c12`, the growth was 102% (inactive).

On to `C/C=C/c1cc2c(c(=O)o1)C(=O)[C@@H](O)[C@H](C)O2`, for which the growth was 97.6% (inactive).

Turning to `CCCc1cc(=O)oc2c3c(c4c(c12)OC(C)(C)CC4)OC(C)[C@H](C)[C@@H]3O` (stereo not given in full), the growth was 81% (inactive).

Regarding `CC1=CC(=NC(=O)CBr)C=C/C1=N\S(=O)(=O)c1ccccc1`, the growth is 14.1% (inactive).

`c1ccc(-c2cccc(-c3ccccn3)n2)nc1`: the growth was 10.5% (inactive).

`O=C(Nc1ccc(Cl)c(Cl)c1)Nc1ccccc1O`: the growth is 76.4% (inactive).

Regarding `Cc1onc(-c2ccccc2)c1C(=O)N/N=C/c1cc(Cl)cc(Cl)c1O`, the growth was 33.1% (inactive).

For `O=C1C(=O)c2cccnc2-c2ncccc21`, the growth is -14.3% (active).

Turning to `O=C(Cc1ccccc1)C(F)(F)F`, the growth is 103% (inactive).

In the case of `O=[N+]([O-])c1ccc(N2CCN(Cc3ccccc3)CC2)c2c1no[n+]2[O-]`, the growth was 19.1% (inactive).

In the case of `CCCCCCN(CCCCCC)CCCNc1nccc2ccccc12`, the growth was 18.7% (inactive).
